KDM5B inh – Primary screen for KDM5B Histone Demethylases FDH-coupled qHTS | Potency, µM (highest dose often 57.7 µM), usual class: inhibitors | 220,000 tested, 2.6% active | Lysine-specific demethylase 5B (Homo sapiens), Q9UGL1 | AID 1347165, 2019 | KDM5B demethylase, FDH-coupled NADH fluorescence (FDH is formaldehyde dehydrogenase); active = well fitted inhibition curve with a large enough effect; note: 0% is about no effect; nearly all actives have a fitted effect of over 70% in size
Target sequence (Q9UGL1 whole entry, looked up): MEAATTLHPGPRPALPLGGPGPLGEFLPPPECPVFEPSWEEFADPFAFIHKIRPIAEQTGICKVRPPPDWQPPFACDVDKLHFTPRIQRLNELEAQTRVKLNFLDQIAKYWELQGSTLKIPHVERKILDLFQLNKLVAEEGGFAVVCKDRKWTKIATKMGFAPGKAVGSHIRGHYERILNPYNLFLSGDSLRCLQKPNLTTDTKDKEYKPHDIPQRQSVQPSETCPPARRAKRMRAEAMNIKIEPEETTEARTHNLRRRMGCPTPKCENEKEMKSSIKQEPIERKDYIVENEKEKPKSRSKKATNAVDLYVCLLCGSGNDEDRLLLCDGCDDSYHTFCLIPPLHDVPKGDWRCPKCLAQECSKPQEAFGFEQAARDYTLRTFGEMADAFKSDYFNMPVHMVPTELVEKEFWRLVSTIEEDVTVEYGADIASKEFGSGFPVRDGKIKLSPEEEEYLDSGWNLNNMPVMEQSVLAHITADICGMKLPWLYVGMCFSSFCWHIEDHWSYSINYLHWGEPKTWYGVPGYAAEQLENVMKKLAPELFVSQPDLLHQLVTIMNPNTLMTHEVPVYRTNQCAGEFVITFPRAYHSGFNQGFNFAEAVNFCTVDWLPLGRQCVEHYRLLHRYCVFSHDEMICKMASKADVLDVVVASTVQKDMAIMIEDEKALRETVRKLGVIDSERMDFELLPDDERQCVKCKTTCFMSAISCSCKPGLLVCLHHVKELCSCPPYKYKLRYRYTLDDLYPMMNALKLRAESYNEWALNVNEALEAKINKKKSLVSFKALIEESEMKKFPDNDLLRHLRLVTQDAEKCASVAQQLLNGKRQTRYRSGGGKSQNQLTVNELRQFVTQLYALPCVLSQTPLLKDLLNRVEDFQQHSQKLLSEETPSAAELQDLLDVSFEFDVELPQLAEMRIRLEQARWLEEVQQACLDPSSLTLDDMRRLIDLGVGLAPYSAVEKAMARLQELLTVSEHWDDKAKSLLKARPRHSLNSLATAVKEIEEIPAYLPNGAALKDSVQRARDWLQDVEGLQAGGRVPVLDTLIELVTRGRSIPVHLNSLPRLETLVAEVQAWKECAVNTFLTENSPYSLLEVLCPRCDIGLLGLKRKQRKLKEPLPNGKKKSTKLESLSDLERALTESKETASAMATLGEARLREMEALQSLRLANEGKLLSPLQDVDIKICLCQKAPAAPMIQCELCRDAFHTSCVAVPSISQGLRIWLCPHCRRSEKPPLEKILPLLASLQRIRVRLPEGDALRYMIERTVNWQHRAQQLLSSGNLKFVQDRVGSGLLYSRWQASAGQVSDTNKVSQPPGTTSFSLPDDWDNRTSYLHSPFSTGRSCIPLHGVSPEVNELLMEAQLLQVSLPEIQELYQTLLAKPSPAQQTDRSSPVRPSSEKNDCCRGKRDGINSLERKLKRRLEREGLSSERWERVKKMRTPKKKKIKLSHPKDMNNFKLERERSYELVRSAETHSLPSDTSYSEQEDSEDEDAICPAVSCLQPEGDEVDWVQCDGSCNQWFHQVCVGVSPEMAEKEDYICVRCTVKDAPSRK
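Compound dilutions met 200 nM (final) KDM5BΔAP for 10 min at room temperature before substrate addition. The substrate mix held 12.5 µM H3K4me3 with cofactors 25 µM α-ketoglutarate and 50 µM Fe²⁺. NADH signal gain over 30 min defined activity.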
* hit, by the source's call. This is one part of a sample in which hits are shown more often than they occur. Potency is the fitted concentration of half-maximal effect.

Results for O=C(c1ccoc1)N1CCN(c2nnc3ccccn23)CC1 ?
KDM5B inh: 32µM*

Results for Cn1c(SCc2csc(-c3ccccn3)n2)nnc1C1CC1 ?
KDM5B inh: inactive

Results for Cn1cccc1Cc1nnc(SCC(=O)Nc2ccc(F)cc2F)n1C ?
KDM5B inh: inactive

What do the screens show for `Cc1ncsc1C(=O)NCc1ccccc1`?
KDM5B inh: inactive

How did COc1ccccc1-c1cc2c(ccn2C)c(C(=O)NCCc2ccccn2)n1 do in these assays?
KDM5B inh: 35µM*

What do the screens show for `CCOC(=O)c1[nH]c(C)c(CCC(=O)N2CCN(c3cccc(OC)c3)CC2)c1C`?
KDM5B inh: inactive

What do the screens show for `COc1cc2c(cc1OC)C(C)N(CC(=O)Nc1ccc(C)c(C)c1)CC2` (centres undefined)?
KDM5B inh: inactive

How did CCn1ccc(C(=O)N2CCc3c(nc(-c4ccc(OC)cc4)[nH]c3=O)C2)n1 do in these assays?
KDM5B inh: inactive

How did CC(=O)Nc1ccc(C(=O)CSc2ccccc2Cl)cc1 do in these assays?
KDM5B inh: inactive

Results for CC(=O)Nc1ccc(CN2CCC(c3nc4ccc(C)cc4c(=O)[nH]3)CC2)cc1 ?
KDM5B inh: inactive

What do the screens show for `CCOc1ccc(-c2[nH]nc3c2C(c2c(F)cccc2Cl)C(C#N)=C(N)O3)cc1OC` (centres undefined)?
KDM5B inh: inactive

Results for Cc1ccc(NC(=O)c2cc3ncccn3n2)cc1C ?
KDM5B inh: inactive

Results for Cc1noc(C)c1-c1cc2cc(CO)oc2c(-c2cccc(OC(C)C)c2)n1 ?
KDM5B inh: 25µM*

What do the screens show for `CN(c1ccccc1)c1ccc2nnc(-c3ccccn3)n2n1`?
KDM5B inh: inactive

What do the screens show for `O=C(Oc1ccc2c(-c3cc4cc(Cl)ccc4oc3=O)cc(=O)oc2c1)N1CCOCC1`?
KDM5B inh: inactive

Results for COC(=O)c1ccccc1-c1ccc(C=C(C#N)C#N)o1 ?
KDM5B inh: inactive

Results for O=C(O)CCc1conc1-c1ccc(F)cc1 ?
KDM5B inh: inactive

How did Fc1cccc(-c2cc(-c3cn[nH]c3)c3cncn3c2)c1 do in these assays?
KDM5B inh: 35µM*

What do the screens show for `C=CCn1c(N2CCN(Cc3ccccc3)CC2)nc2c1c(=O)n(C)c(=O)n2C`?
KDM5B inh: inactive

How did Cc1ccc(-c2cc3c(ccn3CC3CCN([S+](C)(=O)[O-])CC3)c(N3CCOCC3)n2)cn1 do in these assays?
KDM5B inh: 32µM*

How did Cn1nc(C(=O)Nc2cccc(C(F)(F)F)c2)c2c1-c1ccccc1OC2 do in these assays?
KDM5B inh: inactive

How did C[C@]1(CO)[C@H]2Cc3sc(NC(=O)c4c(F)cccc4F)nc3[C@@H](CC(=O)NCc3ccccc3)[C@]2(C)CC[C@H]1O do in these assays?
KDM5B inh: inactive

What do the screens show for `CN(C)c1cccc(-c2ncc3c(n2)OCCN(c2ccccc2)C3=O)c1`?
KDM5B inh: inactive

How did Cc1ccc(C(=O)N2CCC3(C2)C(=O)N(CCc2ccccc2)c2ccccc23)cc1 (centres undefined) do in these assays?
KDM5B inh: inactive

Results for Cc1ccc2nc(CSc3nc(C)nc4ccccc34)cn2c1 ?
KDM5B inh: inactive

What do the screens show for `COc1ccc(-c2nn(-c3ccc(C)cc3C)c(OC(C)=O)c2-c2ccc(NC(C)=O)cc2)c(OC)c1`?
KDM5B inh: 32µM*

How did CC(C)NC(=O)c1ccccc1Cl do in these assays?
KDM5B inh: inactive

How did OC1CC(c2cc(N3CCN(c4nsc5ccccc45)CC3)ncn2)C1 (centres undefined) do in these assays?
KDM5B inh: 32µM*

Results for CCCCCCNC(=S)Nc1ccc(F)cc1 ?
KDM5B inh: inactive

What do the screens show for `COc1ccc(NS(=O)(=O)c2ccc3oc(SCC(=O)N4CCCCC4)nc3c2)cc1`?
KDM5B inh: inactive

Results for CCc1[nH]c(C(=O)OC(C)C(=O)NC2CCCC2)c(C)c1C(=O)OC (centres undefined) ?
KDM5B inh: inactive

Results for CCCCSc1nnc(-c2c[nH]c3ccccc23)n1C1CC1 ?
KDM5B inh: inactive

How did COc1ccc(CN2CCNC(=O)C2CC(=O)NCc2ccco2)c(F)c1 (centres undefined) do in these assays?
KDM5B inh: 10µM*

How did O=C(Nc1ccc2n(c1=O)C[C@H]1C[C@@H]2CN(C(=O)c2ccc(-c3ccccc3)cc2)C1)c1ccco1 do in these assays?
KDM5B inh: inactive

How did CC(C(=O)NCCc1noc(-c2cccnc2)n1)c1ccccc1 (centres undefined) do in these assays?
KDM5B inh: inactive

How did COc1ccc(CC(=O)N[C@@H]2CN(C)C[C@H]2CN(C)C)cc1 do in these assays?
KDM5B inh: inactive

What do the screens show for `CC(C)CCN1CCOc2cc(C(=O)Nc3ccccc3)ccc2C1`?
KDM5B inh: inactive

Source: PubChem
